Compounds without any hit were thinned out: in the full panel of roughly 83,000, 20% have a hit.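 How to read the values: 0–100, growth inhibition (40 = 60% inhibited); 0, no net growth; -100 to 0, cell death (-40 = 40% of starting cells died; -100 = all dead).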 Values without a mark were called inactive. Active and inactive are the calls of the source.

This test deals with HCT-116 colon. Briefly: NCI-60 one-dose screen, 48 h (100 = growth as untreated, 0 = no growth, -100 = all killed). The conditions noted are these: 10 µM unless noted. The procedure:
Growth inhibition of the HCT-116 human tumor cell line is measured as a screen for anti-cancer activity. Cells are grown in 96 well plates and exposed to the test compound for 48 hours. Compounds are tested at a single concentration, which is 10^-5 M for most compounds. The reported endpoint is percent growth (GI% or GIPRCNT), where numbers from 0 - 100% represent growth inhibition, and numbers from -100% - 0 represent cell death. For example, a value of 40 represents 60% growth inhibition. A value of 0 means no net growth occurred over the course of the experiment. A value of -40 indicates 40% of cells at the beginning of the experiment died by the end of the experiment. A value of -100 means all cells are dead at the end of the experiment.
NCI-60 Human Tumor Cell Lines Screen was performed using the standard one-dose NCI protocol, which is described in more detail at https://dtp.cancer.gov/discovery_development/nci-60/default.htm.
Compounds with GIPRCNT values below 10 were considered active. Activity score was based on GIPRCNT using the following formula: […]
Score is 0 for GIPRCNT values of 100 or above, 50 for GIPRCNT values of 0, and 100 for GIPRCNT values of -100.
On to `CC(=O)N1Cc2ccccc2C(C)Cc2cc(Cl)ccc21` (stereo not given), for which the growth was 105%.
The value for `O=S(=O)(NCCCNc1cc(-c2cn(-c3ccccc3)nc2-c2cccc(O)c2)ccn1)c1cccc2ccccc12` was 28.1%.
On to `NC(=O)c1c(NC(=O)c2ccc3c(c2)OCO3)sc2c1CCC(=O)C2`, for which the growth was -56.3% (active).
The value for `COc1ccc(N=C2NN=C(c3ccc(F)cc3)CS2)cc1OC` was 96.1%.
The value for `CCOC(=O)c1cc(/C(=N\O)c2cc(OC)c(OC)c(OC)c2)n2cc(C)cc(C)c12` was -6.14% (active); that for `CC(C)(C)c1ccc(S(=O)(=O)Oc2ccc3c4c(c(=O)oc3c2)CCCCC4)cc1` was 36.6%.
As for `COc1ccc(C(=O)/C=C/c2ccc(/C=C/c3cc(OC)c(OC)c(OC)c3)cc2)cc1`, the growth was 17.5%.
As to `CCOC(=O)[C@H](CSSc1ncnc2cc[nH]c12)NC(=O)[C@@H](C)c1ccc2cc(OC)ccc2c1`, the growth was 11.1%.
`CC(C)C[C@H](NC(=O)[C@@H](Cc1ccccc1)n1ccc(Nc2ccccc2)cc1=O)B(O)O`: the growth was -37.9% (active).
For the compound `c1ccc([P+](CCC[P+](c2ccccc2)(c2ccccc2)c2ccccc2)(c2ccccc2)c2ccccc2)cc1`, the growth is 67.5%.
The value for `COc1ccc(/C=C\c2cc(OC)c(OC)c(OC)c2)c(NS(=O)(=O)c2ccc(C(C)(C)C)cc2)c1O` was 13.4%; that for `CC1CCc2c(sc(NC(=O)CSc3nnc4ccccn34)c2C(N)=O)C1` (stereo not given) was 104%.
Under `Clc1ccc2c(c1)NC1(CCSc3ccccc31)n1nccc1-2` (stereo not given) stands 89.4%.
The value for `FC(F)(F)c1cccc(-n2nnc3cnc(Nc4ccc(N5CCCCC5)cc4)nc32)c1` was 4.87% (active); that for `CCCCOc1nc2c(C)cccc2cc1C1CNC(=O)c2ccccc2N1` (stereo not given) was 45.9%.
Consider `COc1cc(CNC(=O)CSc2nc3ccccc3c(=O)n2Cc2cc(OC)c(OC)c(OC)c2)cc(OC)c1OC`, for which the growth was 97.5%.
Under `CC(=O)Nc1ccc2c(c1)/C(=C\C=C/c1ccc([N+](C)(C)C)cc1)c1ccccc1-2` stands 70.3%; under `N#Cc1ncc(-c2ccc(F)c(F)c2F)c(NC2CCCCCC2)n1`, 72.6%; under `CCN1C(=O)N[C@H]2[C@@H]3NC(=O)c4ccc(Cl)n4[C@@H]3C[C@]21O`, 0.673% (active).
Under `NC(=O)c1c(NC(=O)c2ccc(OCC3CCCO3)cc2)sc2c1CCCC2` (stereo not given) stands 90%; under `O=S(=O)(NCCNc1nccc(-c2c(-c3ccccc3)nc3sccn23)n1)c1ccc(O)cc1`, 21.5%.
Turning to `CCCCCCOc1ccc(C2(Cl)c3ccccc3N(C)c3ccccc32)cc1`, the growth is 16.1%.
Turning to `COC1=CC(c2ccc[nH]2)=N/C1=C\c1[nH]c(C)c(C(=O)CCCCC(=O)Oc2ccc3c(c2)CCC2C3CC[C@]3(C)[C@@H](O)CC[C@@H]23)c1C` (stereo not given in full), the growth is 20.9%.
Under `O=C(CCl)NCCNc1nccc(Nc2ccc(S(=O)(=O)Nc3ccccn3)cc2)n1` stands -44.6% (active); under `CC(Br)C(O)c1cc2c(cc1Br)OCO2` (stereo not given), 101%.
The value for `COc1ccc(NC(=O)c2cc3ccccc3nc2Nc2cc(OC)c(OC)c(OC)c2)cc1` was 48.2%; that for `CN1C(=O)[C@H]2c3c1cccc3[C@@]13NC(=O)O[C@H]1[C@H](CCC3(C)C)C2(C)C` was 103%.
In the case of `COc1ccc(OC)c(C(=O)c2oc3ccc(Br)cc3c2N)c1`, the growth is 16.8%.
The value for `CCc1c(C(=O)Nc2ccc3ccccc3c2)[nH]c(C)c1C(C)=O` was 99.5%.
For the compound `COc1cccc(/C=C2\SC(N3CCN(c4ccccn4)CC3)=NC2=O)c1`, the growth was 103%.
The value for `CCN(CC)c1cc(/C=C/c2ccc(OC)c(OC)c2)nc2cc(F)c(F)cc12` was 24.3%; that for `CC(C)CCN(CCCNc1c2c(nc3ccccc13)CCCC2)CCC(C)C` was 63.7%.
For `Nc1c(C(=O)Nc2cccc(Cl)c2Cl)sc2nc3c(cc12)C(=O)CCC3`, the growth is 93%.
Turning to `Cc1c(C2=NNC(c3ccc4c(c3)OCO4)C2)[n+]([O-])c2ccccc2[n+]1[O-]` (stereo not given), the growth is 99.2%.
`COc1ccc(/C=C2\C(=O)N(C(=O)c3csc(NC(C)=O)n3)N=C2C)cc1`: the growth was 98.2%.
The value for `CCCCCC/C=C\CCCCCCCCOc1ccc(CCOP(=O)(O)OCC[N+](C)(C)C)cc1` was 50.2%; that for `Nc1ccc(S(=O)(=O)c2ccc(Cl)cc2)cc1` was 97.2%.
Under `C=C1C(=O)O[C@H]2[C@H]1CC/C(Cn1cc(-c3ccc(N)cc3)nn1)=C\CC[C@@]1(C)O[C@@H]21` stands -56% (active); under `N#CC1=C(N)n2nc(-c3ccncc3)nc2NC1c1cccc2ccccc12` (stereo not given), 87.9%.
Turning to `O=C(/C=C/CN1CCOCC1)Nc1cc2c(Nc3ccc(F)c(Cl)c3F)ncnc2cc1OCCOC(F)F`, the growth is 49.4%.

The values above are taken from PubChem BioAssay (NCI).
